According to PubChem BioAssay AID624134 (Broad Institute, 2012):
Among all 1,600 compounds or so, about 1,100 (69%) were called active. The set was probably picked from earlier hits. The list is a sample of the results. Results with a measured potency or affinity are listed apart. Records with an inconclusive call do not appear.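 The calls were made as follows: active = signal drop with fitted half-maximal concentration no higher than twice the top valid tested concentration; inconclusive = flat curve with 30 to 70% signal loss, or poor fit; inactive = the rest, including signal rises and flat curves within 30%.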

Test: loss of viability in HepG2 cells – cell-based, CellTiter-Glo, cherry-picked, cytotoxicity control for Shn3 inhibitor project, dose response (AID 624134);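 also: 0% = median of neutral control wells and -100% = median of positive control wells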
Settings: CellTiter-Glo ATP luminescence, 48 h; series mostly up to 35 µM; activity change, negative = cytotoxicity: at the top concentration

SMILES	activity change, negative = cytotoxicity
C=CCOc1nc2c(c(=O)n(C)c(=O)n2C)n1Cc1ccc(Cl)cc1Cl	-2.85% (inactive)
O=C(COC(=O)/C=C/c1ccc(OC(F)F)cc1)Nc1ccc2[nH]c(=O)[nH]c2c1	4.55% (inactive)
C[C@]12CC[C@H](O)CC1=CCC1C2CC[C@@]2(C)C1CCC21OCCO1 (stereo partly drawn)	-14.2% (inactive)
Cc1csc(=O)n1CC(=O)OCC(=O)c1c(N)n(C)c(=O)n(C)c1=O	-7.39% (inactive)
CS(=O)(=O)c1nc(-c2ccc(Br)cc2)cc(-c2ccccc2)c1C#N	-44% (inactive)
Cc1ccc2c(c1)c(C1=c3ccccc3=NC1=O)c(O)n2C	-17.2% (inactive)
CCCCN1CC(COCc2ccccc2)Oc2cccc(Oc3ccc(C)cc3)c2S1(=O)=O (stereo not drawn)	-11.8% (inactive)
COc1ccc2c(c1OC)C(=O)N1c3ccccc3C(=O)N(c3ccccc3F)C21 (stereo not drawn)	-5.72% (inactive)
CC1CN(C(=O)CCc2cc(C(C)(C)C)c(O)c(C(C)(C)C)c2)CC(C)O1 (stereo not drawn)	-3.37% (inactive)
CCOc1ccc(Cn2nnc(C(=O)Nc3cc(OC)cc(OC)c3)c2N)cc1	-16.3% (inactive)
Cc1onc(-c2c(Cl)cccc2Cl)c1C(=O)N[C@@H]1C(=O)N2[C@@H]1SC(C)(C)[C@@H]2C(=O)O	2.2% (inactive)
Cc1onc(-c2ccccc2Cl)c1C(=O)N(C)C1CCCCC1	-13.7% (inactive)
COc1ccc(NC(=O)CCOc2cc(C)ccc2C)cc1S(=O)(=O)N1CCCCC1	-20.7% (inactive)
COCc1c(C(=O)Nc2cccc(S(=O)(=O)N3CCCCC3)c2)oc2ccccc12	-16.8% (inactive)
O=C(CSc1nnc(-c2ccc(Cl)cc2Cl)n1C1CCCCC1)N1CCCC1	-3.6% (inactive)
COC(=O)c1cn(NC(=O)c2cc([N+](=O)[O-])ccc2F)c(=O)c2ccccc12	-7.42% (inactive)
CCCCN1C2=NCCCN2c2cc(C)c(C)cc21	-12.8% (inactive)
CCN(CC)C(=O)[C@H]1C[C@H](CC(=O)NC/C=C(\C)CCC=C(C)C)C(=O)N2CCc3c([nH]c4cc(CCC(=O)N(C)C)ccc34)[C@]12C	1.03% (inactive)
COCCN1Cc2cccc(C(=O)Nc3ccc4c(c3)OCCO4)c2C1=O	-11.9% (inactive)
COc1ccc(N2C(=O)C(CC(=O)Nc3ccccc3)N(Cc3ccc(OC)c(OC)c3)C2=O)cc1 (stereo not drawn)	8.78% (inactive)
COc1cc(NC(=O)c2cc3c(Cl)nc4ccccc4c3s2)cc(OC)c1OC	-12.9% (inactive)
Cc1ccc(CNC(=O)c2cc(-c3ccccc3C)nn2CC2CC(c3cccnc3)=NO2)cc1 (stereo not drawn)	-8.82% (inactive)
COC(=O)c1ccccc1NC(=O)c1nc(S(=O)(=O)Cc2ccccc2)ncc1Cl	2.89% (inactive)
CCS(=O)(=O)c1ncc(Cl)c(C(=O)Nc2ccccc2OC)n1	1.02% (inactive)

SMILES	activity change, negative = cytotoxicity
Cc1cccc(CS(=O)(=O)c2ncc(Cl)c(C(=O)Nc3nnc(C(C)C)s3)n2)c1	-7.95% (inactive)
S=c1[nH]nc(COc2cccc3ccccc23)n1Cc1ccccc1	-3.17% (inactive)
COC(=O)c1ccc(COC(=O)c2[nH]c(C)c(C(C)=O)c2C)o1	-4.96% (inactive)
CCCc1nnc(NC(=O)c2nc(S(=O)(=O)Cc3ccc(C)cc3)ncc2Cl)s1	-3.17% (inactive)
CCc1nnc(NC(=O)c2nc(S(=O)(=O)Cc3cccc(C)c3)ncc2Cl)s1	-14.1% (inactive)
CN(C)S(=O)(=O)c1cccc(N=c2scc(-c3ccc4c(c3)NC(=O)CO4)n2CC2CCCO2)c1 (stereo not drawn)	-15.4% (inactive)
CC(C)(C)C(=O)Nc1cc(S(=O)(=O)N2CCCCC2)ccc1N1CCCCC1	0.395% (inactive)
Cc1ccc(-c2nc3ncccc3o2)cc1NC(=O)c1sc2ccccc2c1Cl	-3.4% (inactive)
Cc1ccc2cc(CN(CC3CCCO3)C(=O)NC3CCCCC3)c(=O)[nH]c2c1C (stereo not drawn)	0.111% (inactive)
Cc1ccc(C(=O)N2CCN(C)CC2)cc1S(=O)(=O)N1CCCCCC1	8.18% (inactive)
O=C(OCCN1C(=O)c2cccc3c(N4CCOCC4)ccc(c23)C1=O)c1ccccc1Cl	2.34% (inactive)
COc1ccc(C(=O)OCC(=O)Nc2ccc3[nH]c(=O)[nH]c3c2)cc1	-7.95% (inactive)
Cc1cccc(C(C)(C)C)c1OCCN1CCCC1	1.96% (inactive)
CCOC(=O)Cc1csc(SCC(=O)c2c(N)n(CC(C)C)c(=O)n(C)c2=O)n1	-10.9% (inactive)
S=C(Nc1ccccc1)Nc1ccc(OCc2ccc(Cl)cc2Cl)cc1	42% (inactive)
COc1ccc2c(c1)c(CC(=O)Nc1cc(C)ccc1C)c(C)n2C(=O)c1ccc(Cl)cc1	-11.7% (inactive)
CCCCN1CC(COCc2ccccc2)Oc2cccc(Oc3cc(C)c(C)c(C)c3)c2S1(=O)=O (stereo not drawn)	-10.9% (inactive)
O=C(CSc1nc(C(F)(F)F)cc(=O)[nH]1)N1CCCC1	-6.06% (inactive)
Clc1ccc(-c2cc(-c3nnc4n3CCCCC4)c3ccccc3n2)cc1	-33.7% (inactive)
Oc1c(CN2CCN(c3ccccc3)CC2)cc(Br)c2cccnc12	-23.7% (inactive)
Cc1cc(CN2CCOCC2)c(O)c(C2(C)CCCCC2)c1	12.9% (inactive)
Cc1ccnc(N/C=C(/NC(=O)c2ccccc2)C(=O)N/N=C\c2ccc(F)cc2)n1	-1.6% (inactive)
CCS(=O)(=O)c1ccc2oc(SCC(=O)N3CCCCC3)nc2c1	-4.82% (inactive)
Oc1ccc(-c2csc(Nc3cccc4ccccc34)n2)cc1O	-12.1% (inactive)
